Drawing on PubChem BioAssay AID720598 (Broad Institute, 2013), this text covers outcome for 2 molecules.

A short description of the test: HT-29 colorectal cell cytotoxicity over time, dose response, HRas target identification project, CellTiter-Glo, multiple timepoints, dry powder (AID 720598). Particulars: HT-29 viability, CellTiter-Glo ATP luminescence, 8-48 h; series mostly up to 35 µM. (In general: ATP-based viability assays read luminescence as a measure of living cells.)

Results with a measured potency or affinity are listed apart. Calls of active or inactive are those of the source.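 How the source made its calls: active means viability drop at all three exposure times, fitted half-maximal dose at most twice the top valid dose; inconclusive means exposure times disagree in their calls; inactive means inactive at every exposure time.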

In the case of `CCC(=O)N(c1ccc(OC)c(Cl)c1)C(C(=O)NCCc1ccccc1)c1cccs1` (configuration not stated), the outcome was inactive. In the case of `Cc1onc(C(=O)N2CCN(C(c3ccncc3)c3ccncc3)CC2)c1[N+](=O)[O-]`, the molecule was called inactive.
